The results in this text go back to the supplement of paper PMC10338343.

A value given as a limit tells only on which side of the number the result lay.

In this assay the test system is MILI (PIWIL2) piRISC loaded with L1MC piRNA (26 nt). Description: pre-steady-state target cleavage rate (min^-1); guide: L1MC piRNA 5'p-UAACUAAAUACUAUGCAAGCUGUAGG; MIWI and MILI are mouse PIWI proteins and EfPiwi is from a freshwater sponge; tags in brackets are library labels; higher = faster piRNA-guided slicing of the target. The conditions noted are these: auxiliary factor: none (no GTSF1). The essentials:
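Using HEPES–potassium acetate buffer at 33 °C, 1 nM active affinity-purified piRISC with a single synthetic guide was mixed with 0.1 nM transcribed, DNA-blocked target RNA library for 0–8 or 0–960 min, with or without 500 nM GTSF1 partner protein. Uncleaved targets were sequenced and normalised to depth and to weakly complementary targets, and three trials were pooled with k3 capped at 0.0001 min^-1. A burst-and-steady-state fit gave the pre-steady-state cleavage rate.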
On to UCCUGGAUGUCGAACCAUAGUAUGUUAGUUA, for which the “pre-steady-state target cleavage rate” value is below 0.0001.
The figure for UCCUGGAUGUCGAACGUUUGUAUUUAGUAA is below 0.0001; for UCCUGCUACAGCUUGCAUAGAUAUUAGAAA it is below 0.0001; for UCCUGGAUGUCGUUCCAUAGUAUUUAGAUA it is below 0.0001.
